Source: the supplement of paper PMC3334620
Whole data set: some 33,000 sequences, median “E-score (-0.5 to 0.5)” near -0.036, cut for the highest 2% near 0.37. Only a selection was taken, and the highest values are over-represented in it overall.

Each sequence was assayed against T1, Yer064c (UniProt P40041) (assay: PBM E-score (8-mer binding enrichment) (E-score (-0.5 to 0.5)); higher = stronger / more preferred TF binding). Conditions: protein concentration: 200 nM; construct: GST-full length.
T1 sequence: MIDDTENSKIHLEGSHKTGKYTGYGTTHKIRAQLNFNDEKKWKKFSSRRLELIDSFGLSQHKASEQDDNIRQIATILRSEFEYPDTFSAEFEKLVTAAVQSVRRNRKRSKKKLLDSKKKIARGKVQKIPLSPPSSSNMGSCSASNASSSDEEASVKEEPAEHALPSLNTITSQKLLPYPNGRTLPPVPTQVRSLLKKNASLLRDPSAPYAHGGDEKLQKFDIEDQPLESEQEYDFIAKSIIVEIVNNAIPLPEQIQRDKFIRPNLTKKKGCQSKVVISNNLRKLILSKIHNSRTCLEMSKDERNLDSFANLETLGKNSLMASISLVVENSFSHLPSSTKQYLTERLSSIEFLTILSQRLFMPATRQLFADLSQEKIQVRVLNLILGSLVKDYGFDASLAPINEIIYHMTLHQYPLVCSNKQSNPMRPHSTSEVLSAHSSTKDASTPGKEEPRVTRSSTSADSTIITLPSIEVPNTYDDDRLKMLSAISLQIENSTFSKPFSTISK
Protocol: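 Universal 'all 10-mer' protein binding microarrays (Agilent AMADID 015681) probed with GST-tagged S. cerevisiae TFs (full-length or DBD) made by in vitro transcription/translation (PURExpress), about 100-200 nM. Bound TF was detected with fluorescent anti-GST. Each ungapped 8-mer (which stands for itself and its reverse complement) is scored by the PBM enrichment score (E-score), a modified Wilcoxon-Mann-Whitney statistic from -0.5 to +0.5, computed with the Universal PBM Analysis Suite. Scale: above 0.35 generally sequence-specific binding.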

| Sequence | PBM E-score |
| --- | --- |
| TAGCCGCA | -0.0712 |
| ACGAAGGG | -0.192 |
| CACGAGTA | 0.0787 |
| ACTCATCT | 0.401 |
| AGTAAAAG | 0.0408 |
| TAACAGTA | -0.019 |
| ACGACTGG | 0.148 |
| CACGTGTA | -0.0349 |
| CTTAACCA | 0.197 |
| AGACTCTA | 0.267 |
| GCCACTCC | -0.128 |
| CATGATGA | 0.261 |
| ACTCATAA | 0.375 |
| GAATCAAA | 0.268 |
| TAGAGAGA | 0.0957 |
| CACTGTGG | -0.177 |
| CCCGACTC | 0.389 |
| CATAACCA | 0.071 |
| ACATCGAT | 0.00682 |
| CAGACTCG | 0.218 |
| ATGGCTCC | 0.256 |
| TCCCTTCA | 0.091 |

| Sequence | PBM E-score |
| --- | --- |
| AAATCATA | 0.387 |
| ATTCGTGG | 0.186 |
| AGACTGCA | 0.201 |
| GAGATGAC | 0.367 |
| GAAGCGGA | -0.189 |
| CATCAGTC | 0.321 |
| CCATAGCC | -0.0772 |
| ACTTAGTG | 0.198 |
| CACTATTA | 0.0522 |
| AGTCAGGG | 0.439 |
| ATGCAACC | -0.254 |
| GAGCACGC | -0.163 |
| GTGAATCA | 0.48 |
| CTGATTGC | 0.274 |
| GCGTAGCC | 0.074 |
| GACTCAAC | 0.472 |
| CAGTAACA | 0.0175 |
| GACGGCCC | -0.375 |
| GCTGACGA | 0.129 |
| AGTAGTTA | 0.112 |
| AGTACTCC | 0.171 |
| CTATCCGC | 0.00533 |

| Sequence | PBM E-score |
| --- | --- |
| GAGGACAA | -0.195 |
| ACATAGTA | 0.0874 |
| GTTTATTA | 0.148 |
| CCCGCCCC | -0.223 |
| AGACTACG | 0.322 |
| AAGACTCC | 0.387 |
| AATCAGCT | 0.389 |
| ATGATTTC | 0.403 |
| TACCTGGA | 0.0309 |
| GCGACACC | -0.173 |
| GGTCAGGA | -0.138 |
| CCGTCCCG | -0.193 |
| AAAATAAC | 0.0567 |
| CGATTCCA | -0.102 |
| AAGTCAAC | 0.367 |
| CGGTGGGC | -0.341 |
| GCGTCAAC | -0.156 |
| CTTACGTA | 0.131 |
| GGTCACTA | -0.234 |
| CGTCGCAG | -0.031 |
| AATCAGTC | 0.368 |
| CGGCTGAA | 0.0435 |

| Sequence | PBM E-score |
| --- | --- |
| ATGAAAGG | -0.0528 |
| CATTAGGA | 0.0671 |
| CTCCCGAG | 0.0821 |
| ATTCATGG | 0.224 |
| AACTATGA | 0.237 |
| ATTCTTCC | -0.102 |
| AAGGACCA | -0.026 |
| TGGTAGAA | -0.0551 |
| CTTCATAC | -0.00264 |
| CCATAAAG | -0.178 |
| CTATCATC | -0.0157 |
| ATCGGAGC | -0.0582 |
| GGGTGGGA | -0.139 |
| ACTACTAA | 0.25 |
| ATAATCAT | 0.45 |
| TAGCCATA | 0.28 |
| ACATCATA | 0.107 |
| AATCATCA | 0.463 |
| AGAGTCAT | 0.492 |
| AAGTGCAG | 0.0456 |
